High-throughput results (PubChem)
Sampled rows, rich in hits. Any-hit rate of the full collection: about 3.5%.
TEAD-YAP block – TEAD-YAP interaction inhibition; HEK-TIYL cells, TEAD-Gal4/YAP UAS-luciferase luminescence; inhibition, % at 9.12 µM; hit rate 1.4% among 640,000; in the data active means inhibition above about 32%;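 further: 0% = median of test compound wells and 100% = reference inhibitor wells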
FBW7 act – activators of human E3 ligase FBW7; AlphaScreen FBW7–phospho-cyclin E peptide binding, activator screen; hit rate 0.13% among 650,000; Q969H0; normalized activity (activation), % at 26.1 µM; AID 1259310; in the data active means normalized activity above about 1.9%;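 further: purified mutant Fbw7 with reduced substrate affinity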
MITF inh – inhibitors of human MITF | AlphaScreen MITF homodimerization, bead proximity signal | inhibition, % at 2.6 µM | hit rate 0.91% among 650,000 | AID 1259374; in the data active means inhibition above about 50%;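 further: 0% = vehicle wells with protein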
Target sequence (O75030 whole entry, looked up): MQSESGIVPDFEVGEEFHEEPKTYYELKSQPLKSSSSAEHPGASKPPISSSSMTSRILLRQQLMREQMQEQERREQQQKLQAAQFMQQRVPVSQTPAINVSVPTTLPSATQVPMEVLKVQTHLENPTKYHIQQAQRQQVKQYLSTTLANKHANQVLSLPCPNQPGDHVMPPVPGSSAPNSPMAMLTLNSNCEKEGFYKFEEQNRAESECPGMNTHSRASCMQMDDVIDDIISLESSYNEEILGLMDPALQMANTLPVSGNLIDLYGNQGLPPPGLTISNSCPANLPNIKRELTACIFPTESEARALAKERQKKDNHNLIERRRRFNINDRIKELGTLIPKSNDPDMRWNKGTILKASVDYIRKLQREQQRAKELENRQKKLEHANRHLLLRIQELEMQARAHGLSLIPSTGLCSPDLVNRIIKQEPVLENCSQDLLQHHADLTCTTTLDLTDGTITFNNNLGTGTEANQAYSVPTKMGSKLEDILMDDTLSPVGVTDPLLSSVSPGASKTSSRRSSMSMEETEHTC
GPR151 ag – activates the human receptor GPR151 | activation, % at 11.2 µM | AID 1508602 | PathHunter beta-arrestin GPR151 cells, luminescence | hit rate 1% among 650,000; in the data active means activation above about 4.9%;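 further: 0% = median of compound wells and 100% = cells with positive control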
Numbers without * were called inactive; . = no result shown; ! = repeats disagree.

SMILES | TEAD-YAP block | FBW7 act | MITF inh | GPR151 ag
O=C(CCl)Nc1ccc(Cl)cc1C(=O)c1ccccc1 | 35.5* | 0.2 | 9.7 | 1.9
Cc1ccc(C2=NCC(=O)Nc3c2oc2ccccc32)cc1 | 15.1 | -0.1 | 6.9 | 0.1
C=C(C)[C@H]1Cc2c(ccc3c2O[C@@H]2COc4cc(OC)c(OC)cc4[C@@H]2C3=O)O1 | 70.4* | -0.2 | 22.0 | -0.5
CCN(CC)C(=O)c1ccc(NC(=O)c2ccccn2)cc1 | 41.9* | 0.0 | -6.5 | -9.6
O=[N+]([O-])c1ccc(N2CCCC2)c2ccccc12 | 3.1 | -0.2 | 14.4 | 0.6
CCn1nc(-c2cccnc2)nc2c(=O)n(C)c(=O)nc1-2 | 76.4* | -0.2 | -7.2 | -5.4
COc1cc(CN2CCN(C(=O)COc3ccccc3)CC2)cc(OC)c1OC | -4.2 | -0.2 | 43.9 | 0.4
CCN1CCN(c2nc(C)nc3sc(C)cc23)CC1 | 5.1 | 0.0 | 7.9 | -0.8
c1ccc2cc(-c3ccc4c(c3)COC3(CCNCC3)O4)ccc2c1 | 84.3* | -0.6 | -17.6 | -0.2
Cc1nc2c(=O)n(C)c(=O)nc-2n(C)n1 | 99.9* | -1.6 | 21.6 | -6.4
O=c1c2ccccc2nc(CN2CCOCC2)n1-c1ccccc1 | 4.7 | 0.0 | 1.0 | -0.7
N#CC1=C2SCC(O)(c3ccco3)N2C(=O)CC1c1ccccc1F (stereo not drawn) | 41.1* | 0.7 | 9.0 | 1.7
COC1=CC(=O)O[C@H](/C=C/c2ccc3c(c2)OCO3)C1 | 77.9* | 0.7 | 0.6 | 0.6
COc1cc(/C=C/[N+](=O)[O-])ccc1OC(C)C | 15.5 | 0.0 | -12.7 | -1.0
Cc1cc(N2C(=O)C3CCCN3C2c2ccccc2F)no1 (stereo not drawn) | 4.6 | -0.1 | -1.7 | 1.1
C=CCN1C(=O)C2(C(C(=O)OC)=C(N)Oc3cc(C)n(CC)c(=O)c32)c2ccccc21 (stereo not drawn) | -1.9 | 0.0 | -0.2 | -1.6
CCn1nc(-c2ccccc2)nc2c(=O)n(C)c(=O)nc1-2 | -32.3 | -1.6 | 4.8 | -8.5
CN1CC=C(c2noc(CCC(=O)Nc3ccc(F)c(Cl)c3)n2)CC1 | -0.8 | 2.1* | 38.6 | -1.4
CCN(CC)C(=O)COc1ccc(C2C(C#N)=C(N)Oc3c2c(=O)oc2ccccc32)cc1OC (stereo not drawn) | 8.5 | 0.1 | 20.9 | -0.8
CC1=[N+](C)c2c(ccc3ccccc23)C1(C)C | 59.8* | -0.1 | 26.0 | 1.1
O=C(c1ccccc1Cl)c1cc([N+](=O)[O-])ccc1-n1cccc1 | 51.1* | -0.1 | 8.8 | 0.7
CCOC(=O)C1C2NC(=S)N(c3ccc(Cl)cc3)C1(C)Oc1c(OC)cccc12 (stereo not drawn) | 61.5* | -0.6 | 25.8 | 1.2
COc1cc(C=C2C(=O)NC(=S)NC2=O)ccc1OCc1cccc(C(=O)O)c1 | 85.0* | -0.1 | -20.0 | -7.8
COC(=O)Nc1nc2ccccc2[nH]1 | 35.2* | 0.1 | -11.3 | -2.9
Cc1cc(C)n2nc3c(c(C)cc(C)[n+]3-c3ccccc3)c2n1 | 33.4* | 0.3 | 15.7 | 0.9
SMILES | TEAD-YAP block | FBW7 act | MITF inh | GPR151 ag
CC[n+]1c(/C=C/N(C)c2ccccc2)sc2ccc(OC)cc21 | 79.4* | 0.2 | 9.8 | -0.5
O=C1NC(=S)N(c2ccc(Cl)cc2)C(=O)/C1=C/c1ccco1 | 17.1 | 0.0 | 32.9 | -0.6
O=c1oc2ccccc2c(O)c1C(c1cc2c(cc1[N+](=O)[O-])OCO2)c1c(O)c2ccccc2oc1=O | 1.4 | -0.1 | -12.8 | -1.5
Cc1ccc(-n2c(/C=C/c3c(C)[nH]c4ccccc34)nc3ccccc3c2=O)cc1 | -3.4 | 0.2 | -2.3 | -1.1
CC(C)N(C(=O)CCl)c1ccccc1 | 33.5* | -0.1 | -1.7 | 1.2
C=CCOc1ccc(/C=C(\C)[N+](=O)[O-])cc1OC | 41.6* | -0.1 | 3.4 | 0.1
COc1ccc(C2NCc3ccc4c(c3-n3cccc32)OCO4)cc1O (stereo not drawn) | 56.3* | -0.1 | 4.7 | 1.2
O=C1NC(=O)N(c2cccc3ccccc23)C(=O)/C1=C\c1ccco1 | -3.6 | -0.1 | 78.3* | -0.4
CCN(CC)c1ccc(CNC(C)C(O)c2ccccc2)cc1 (stereo not drawn) | 53.1* | -0.1 | 3.0 | -1.2
O=C1NC(=S)NC(=O)C1=Cc1ccc(-c2ccc(C(=O)O)cc2)o1 | -1.0 | 0.0 | 63.4* | -0.7
Cc1ccccc1Cc1c(C)nc2c(C(=O)N3CCC4(CC3)OCCO4)cnn2c1C | -8.9 | -0.1 | 11.2 | -1.3
CN(C)c1ccc(C(=O)Nc2ccc(Cl)cc2C(=O)c2ccccc2)cc1 | 2.2 | -0.1 | 5.2 | 0.7
CN1/C(=C\P(=S)(c2ccccc2)N2CCOCC2)C(C)(C)c2ccccc21 (stereo not drawn) | 2.3 | -0.1 | -10.9 | 0.4
Cc1cc(OCC(=O)OCc2ccccc2)c2c3c(c(=O)oc2c1)CCCC3 | 0.6 | 0.2 | 12.4 | -0.4
CCOC(=O)C1C2NC(=S)N(c3ccc(Cl)cc3)C1(C)Oc1ccc(OC)cc12 (stereo not drawn) | 50.5* | -0.5 | 19.4 | -0.8
Cc1cc(/C=C2\C(=O)NC(=O)N(Cc3ccco3)C2=O)c(C)n1-c1ccc(O)cc1 | 10.5 | -0.3 | 57.7* | 1.7
COc1ccc(OCC(=O)N2CCN(Cc3cccc(OC)c3)CC2)cc1 | 10.7 | -0.2 | 43.1 | 2.8
COC1CC(O[C@H]2CC[C@]3(C=O)C4CC[C@]5(C)C(C6=CC(=O)OC6)CC[C@]5(O)C4CC[C@]3(O)C2)OC(C)C1O (stereo partly drawn) | 101.2* | 0.3 | 11.5 | -0.3
C[C@@H]1O[C@@H](O[C@H]2C[C@@H](O)[C@]3(CO)[C@@H]4C(CC[C@]3(O)C2)[C@@]2(O)CC[C@H](C3COC(=O)C3)[C@@]2(C)C[C@H]4O)[C@H](O)[C@H](O)[C@H]1O (stereo partly drawn) | 94.1* | 0.5 | 5.3 | -0.6
CN1C(=O)NC(=O)/C(=C/c2ccc(Br)o2)C1=O | 9.7 | -0.4 | 70.9* | 0.6
CN1CC=C(c2noc(CCC(=O)Nc3ccc(F)cc3Cl)n2)CC1 | -5.1 | 1.8 | 30.9 | -1.1
O=C(Nc1cccc(F)c1)N(Cc1cccnc1)C1CCN(Cc2ccncc2)CC1 | -1.4 | -0.1 | 9.0 | 0.3
CCC(C)N1CCN(C(=O)COc2cccc(C)c2)CC1 (stereo not drawn) | -10.1 | -0.2 | 44.0 | 1.7
CCOC(=O)CN1C(=O)C2(C(C(=O)OC)=C(C)OC(N)=C2C(=O)OC)c2ccccc21 (stereo not drawn) | 10.2 | 0.1 | 30.8 | -0.5
N/C(=N\[N+](=O)[O-])N/N=C/c1ccc(O)c(O)c1 | -5.3 | 0.5 | 87.1* | -4.7
Clc1ccc(CN2CCOCC2)cn1 | 2.4 | 0.0 | 5.8 | 0.8
CCO/C(C)=C/c1sc2ccccc2[n+]1CC | 6.0 | 0.2 | 11.2 | 0.5
OCCNc1c2c(nc3ccccc13)CCCC2 | -8.9 | 0.1 | 1.1 | 1.1
